In all, about 150,000 compounds went through this assay and about 540 (0.36%) showed an effect of 50% or more. Many of the other results were omitted from the sample, so strong results are more common in it than they were.

This assay concerns Plasmodium falciparum. In words: Primary screen in NF54 nanoGlo assay, in single point, at 2uM, 72h; a lower Z score goes with more inhibition. Format: functional, Erythrocyte. Particulars: timepoint 72 hour.
For the molecule `CCOc1ccc(C2c3[nH]c4ccccc4c3C[C@H]3C(=O)N(C4CCCCCCC4)CC(=O)N23)cc1OC` (stereo partly drawn), the “% Inhibition” value is 12% and the Z score is -1.52.
In the case of `CCOc1cc(CNC2CCCC2)cc(Br)c1OCC(=O)Nc1ccccc1OC`, the “% Inhibition” value came to -12% and the Z score amounted to 1.42.
With `CCc1cnc(Cn2nc(-c3ccccc3)cc(C(F)(F)F)c2=O)o1`, the “% Inhibition” value worked out at -6% and the Z score is listed as 0.55.
For `OCCN(CCO)c1ccc(C(c2ccccc2Cl)c2ccc(N(CCO)CCO)cc2Cl)c(Cl)c1` the same measures were -9% and 1.44.
For `Cc1cccc(NCc2ccc(N3N=C(c4ccccc4)C[C@H]3c3ccccc3)cc2)c1` the same measures were -1% and 0.11.
Turning to `COCC1(CNC(=O)c2ccc(-c3ccncc3C)cc2)CCC1`, the “% Inhibition” value amounted to 8% and the Z score is recorded as -1.
For `O=C(CCc1cc2n(n1)CCN(Cc1ccc3ccccc3n1)C2)NCCO` the same measures were -16% and 2.81.
For `CCc1nc(C#N)cc(N2CCC[C@@H]2CS(C)(=O)=O)n1` the same measures were -2% and 0.21.
Turning to `CCCC1CCC(OC(=O)c2ccc(C(=O)OC3CCC(CCC)CC3)nc2)CC1` (stereo not drawn), the “% Inhibition” value is reported as 74% and the Z score is -10.02.
For `Cc1nc(C(=O)NC[C@@]23CCC[C@@H]2OCC3)c(-c2ccccc2)o1` the same measures were 0% and -0.01.
For `c1cc(-c2nc3ccccc3o2)cc(-c2nc3ccccc3o2)c1` the same measures were -13% and 2.52.
For `COCCc1nc(C)c([C@H](C)Nc2ccc3c(c2)CCC(=O)N3)s1` the same measures were -15% and 1.74.
As to `N#Cc1nc2c(C#N)c(N)n(CCc3ccccc3)c2nc1C#N`, the “% Inhibition” value is 88% and the Z score was -11.87.
For `O=C1N[C@@H](c2cccc(OCc3ccccc3)c2)Nc2c1sc(=S)n2-c1ccccc1` the same measures were -12% and 1.31.
For `Oc1ccc2ncccc2c1[C@@H](Nc1ccccn1)c1cccc(Br)c1` the same measures were 58% and -12.1.
For `CCOC[C@@H](O)CN(Cc1c(-c2ccccc2)noc1N1CCC(C)CC1)CC1CC1` the same measures were 35% and 0.79.
Consider `COc1ccc2[nH]c3c(c2c1)CCN(C(=O)c1ccc(C)c(C)c1)[C@H]3COCc1ccccc1`, for which the “% Inhibition” value is listed as 0% and the Z score is recorded as 0.02.
For `Cc1cc(C)cc(NC(=O)c2c(C)sc3ncnc(N4CCCC4)c23)c1` the same measures were -2% and 0.31.
For `CC[C@H](C)[C@@H](CN(C)C)NC(=O)CCc1ccncc1` the same measures were 20% and -2.58.
For `Cc1ccc(CN2CCN(C[C@@H](O)Cn3c4ccccc4n4c(=O)cc(C)c(C#N)c34)CC2)c(C)c1` the same measures were 86% and -13.14.
For `Cc1ccncc1C(=O)N1CCC(CCn2c(C)cnc2C2CC2)CC1`, the “% Inhibition” value is recorded as -3% and the Z score is on record as 0.37.
As for `COCCNC(=O)c1coc(CN2C(=O)COc3ccc(C(=O)COc4ccccc4)cc32)n1`, the “% Inhibition” value was -6% and the Z score is 0.84.
For `Cc1ccnc(Nc2ccc(N3CCNCC3)nn2)c1` the same measures were 56% and -6.55.
For `CC(C)n1c(=O)c(NCc2cccc(C(F)(F)F)c2)nc2ccncc21` the same measures were 24% and -2.33.
For `Cc1ccc(-c2ncc(CN3CCCC4(C3)OCCO4)s2)o1` the same measures were -5% and 0.88.
Take `CC(C)(C)OC(=O)CCc1cccnc1C(=O)O`: the “% Inhibition” value is -18% and the Z score is recorded as 1.85.
For `Clc1cccc(-c2ccc(CN3CCN([C@H]4CCNC4)CC3)o2)c1` the same measures were -17% and 1.55.
On to `Cc1cccc(NC(=O)CN2CC(=O)NC[C@H]2c2ccccc2)c1C`, for which the “% Inhibition” value is -6% and the Z score turned out to be 0.77.
As for `CC(NCC1CS(=O)(=O)c2ccccc21)[C@@H]1C[C@H]1C1CC1` (stereo partly drawn), the “% Inhibition” value was -3% and the Z score stood at 0.41.
For `N#C[C@@H](C(=O)NCc1ccccc1)c1nc2ccccc2s1` the same measures were -2% and 0.39.
For `Cc1ccc(-c2cc(C(=O)Nc3ncccc3Cl)c3ccccc3n2)s1` the same measures were 3% and -0.34.
For `COc1ccc(CN(Cc2ccco2)C(=O)c2cccc(F)c2)cc1OS(=O)(=O)c1ccc(F)cc1` the same measures were -33% and 2.87.
Turning to `O=c1c2cnc(N3CCc4ccccc4C3)nc2ccn1-c1ccc(Cl)c(Cl)c1`, the “% Inhibition” value is listed as -8% and the Z score was 1.01.
For `CCCN1C(=O)c2ccccc2N2C(=O)CC[C@@]12C(=O)Nc1ccccc1` the same measures were 88% and -14.36.
For `O=C1c2cc(Nc3ccccc3)c3c4c(cc(Nc5ccccc5)c(c24)C(=O)N1c1ccccc1)C(=O)N(c1ccccc1)C3=O` the same measures were 3% and -0.42.
As for `CN1CCCC[C@@H]1CNC(=O)c1ccc2nc(-c3ccc(F)cc3)cn2c1`, the “% Inhibition” value was -5% and the Z score is given as 0.91.
For `Cc1ccc2c(NC(=O)NCC3(CO)CCC3)cccc2n1` the same measures were -9% and 1.22.
For `CCc1noc(Cc2c(C)nn(-c3ccccc3)c2C)n1` the same measures were -5% and 0.89.
For `Cc1cccc(CN(Cc2cccc(C)n2)C[C@H]2CCCCO2)n1` the same measures were 90% and -9.86.
As for `CCCC(CCC)C(=O)Nc1ccc(O)cc1C(=O)O`, the “% Inhibition” value was 40% and the Z score is on record as -0.25.
On to `COc1c2c(cc3c1[C@@H](C#CCOc1ccccc1)[N+](C)(C)CC3)OCO2`, for which the “% Inhibition” value is 64% and the Z score is -13.6.
For `CNc1cccc(C(=O)Nc2nncs2)n1`, the “% Inhibition” value is recorded as -13% and the Z score is 1.62.
For `COC[C@](C)(CCO)NC(=O)Nc1cc(F)cc(Br)c1` the same measures were -13% and 1.11.
For `CCc1c(C(=O)N2CCC(c3ccnn3CCO)CC2)cnn1-c1cccc(Cl)c1` the same measures were -3% and 0.24.
For `Cn1c(=O)c2c(-c3ccc(Br)cc3)n(-c3ccccn3)cc2n(C)c1=O` the same measures were -5% and 0.83.
Regarding `Cc1nc(Nc2ccc3c(c2)OCCO3)cc(-c2ccccc2)n1`, the “% Inhibition” value was found to be 5% and the Z score is reported as -0.89.
For `COc1ccc(-c2c(C(F)(F)F)n[nH]c2-c2ccc(OCc3ccccc3F)cc2O)cc1` the same measures were 79% and -11.69.
For `Cc1ccc(C(N)=O)c(NCC2(N3CCN(C)CC3)CCCC2)n1` the same measures were -17% and 1.6.
For `Cc1ccc(CN2CCN([C@H]3CCN(Cc4ccccc4)C3)CC2)nn1` the same measures were 6% and -0.85.
Turning to `O=C(CN1CCCN(c2ccc(C(F)(F)F)cn2)CC1)Nc1ccccc1`, the “% Inhibition” value was 0% and the Z score is listed as 0.05.
For `CC(=O)c1cccc(NC(=O)N2CCCCCCC2)c1` the same measures were 2% and -0.33.
For `CN(C)Cc1cc(CN(C)C)c(O)c(CCc2ccccc2)n1` the same measures were 7% and -1.36.
For `COc1cccc(C(=O)Nc2c3c(nc4ccccc24)CCCC3)c1` the same measures were 1% and -0.12.
For the molecule `O=C(CCc1ccccc1)N[C@H]1CC[C@H](Oc2ncc(F)cn2)CC1`, the “% Inhibition” value amounted to -10% and the Z score was 1.77.
For `O=C(Nc1nncs1)c1cccc(C(=O)Nc2nncs2)n1` the same measures were 77% and -14.68.
For `COc1ccccc1C(=O)NC1=NN2C(=NC(c3ccc(Cl)cc3)=C[C@H]2c2ccc(Cl)cc2)N1` the same measures were 97% and -10.07.
As to `O[C@H]1CCN(Cc2cccc(OCCCCN3CCOCC3)c2)C[C@@H]1O`, the “% Inhibition” value is given as 4% and the Z score came to -0.63.
For `Clc1ccc(COc2ccc(Cl)cc2CNCCCn2ccnc2)c(Cl)c1` the same measures were 94% and -11.1.
For `Cc1c(-c2n[nH]c3c2CN(C(=O)c2csnn2)CC3)cccc1C(F)(F)F` the same measures were -12% and 1.03.
For `Cc1ccc(C)c(-c2cnn(CC3CC3)c2)c1` the same measures were 0% and 0.02.
`OCC1(CN2CCCC2)CCN(Cc2ccc(Cl)cc2)CC1`: the “% Inhibition” value is 2% and the Z score is -0.36.
For `COc1ccc(C(=O)C[n+]2cc(-c3ccc(OC)cc3)n3c2CCCC3)cc1` the same measures were 65% and -8.89.
For `COCCN1C[C@]2(CCCN(c3ccnc4ccc(C)cc34)C2)CCC1=O` the same measures were -3% and 0.55.
For `COc1ccc(C(=O)C[n+]2nc(CNc3ccc(Br)cc3)n3c2CCCCC3)cc1` the same measures were 78% and -12.51.
As to `CC12CN(S(=O)(=O)c3ccc4c(c3)OCCO4)C3(C(=O)NCCc4ccccc4)CC1CCC23C` (stereo not drawn), the “% Inhibition” value is -11% and the Z score was 1.42.
For `Cc1ccc(C(=O)N2CCC[C@H](CCC(=O)N3CCN(c4ccccn4)CC3)C2)s1` the same measures were -8% and 1.24.
For `Cn1nccc1NC(=O)Cn1ncc2cc(-c3cccc4cccnc34)ccc21` the same measures were 0% and -0.05.
Consider `Oc1ccc(-c2cc(O)cc(CC[C@H]3CCCCN3)c2)nc1`, for which the “% Inhibition” value is given as -14% and the Z score amounted to 1.77.
Regarding `COCC(O)CN1CCCC(C(C)C)CC1` (stereo not drawn), the “% Inhibition” value is reported as -5% and the Z score came out at 0.7.
For `O=C(O)CCC(=O)NC1=NN2C(=NC(c3ccccc3)=C[C@H]2c2ccc(Cl)cc2)N1` the same measures were -39% and 4.56.
With `Cc1ccn(C2CCN(C(=O)C(C)(C)c3c[nH]cn3)CC2)n1`, the “% Inhibition” value was -6% and the Z score is 1.19.
For `CCC(C)CS(=O)(=O)NC(C)C1CC1` (stereo not drawn) the same measures were -4% and 0.39.
For `O=c1[nH]c(=O)n(S(=O)(=O)c2ccccc2)cc1F` the same measures were 90% and -12.13.
For `CN1C(=O)c2ccccc2O[C@H]2CN(Cc3ccccc3)C[C@H]21` the same measures were -9% and 1.36.
Take `CCC(CC)C(=O)N(Cc1ccc(-c2ccc(Cl)cc2)o1)[C@H]1CCS(=O)(=O)C1`: the “% Inhibition” value is reported as -7% and the Z score worked out at 0.86.
For `CN1CCC(Oc2nc3ccc(F)cc3o2)CC1` the same measures were -11% and 1.44.
For `Cc1ccnc(N2CCC(O)(Cn3ccnc3)CC2)n1` the same measures were -12% and 1.12.
`CCC[N+]1(CC#CC2(O)CCCCC2)CCOCC1`: the “% Inhibition” value is -9% and the Z score was 1.67.
Turning to `Cc1nnc(CN(C)Cc2c[nH]cn2)s1`, the “% Inhibition” value is recorded as 4% and the Z score stood at -0.58.
For `O=C(N[C@H]1CCS(=O)(=O)C1)c1cccc(Oc2cccc(C(F)(F)F)c2)c1` the same measures were -25% and 2.94.
For `C[C@@]1(C(=O)NC2CCCCCCC2)Cn2c(ccc2-c2ccccc2)C(=O)N1Cc1ccco1` the same measures were 7% and -0.83.
In the case of `Cc1nc2ccccn2c(=O)c1CCN[C@@H](C)c1cccc(-n2cccn2)c1`, the “% Inhibition” value is recorded as 0% and the Z score is given as 0.05.
For `COc1cccc(S(=O)(=O)N2CCCN(Cc3ccncc3)[C@H](c3ccccc3)CC(=O)NCC2)c1` the same measures were 92% and -7.9.
For `Cc1ccc(C)c(Cn2c(C(=O)Nc3ccccc3)cc3cc(NC(=O)c4ccco4)ccc32)c1` the same measures were 2% and -0.19.

In general, % Inhibition refers to the relative decrease from the control value, in per cent.

Source of the values: ChEMBL document CHEMBL4888484, “Replenishing the malaria drug discovery pipeline: Screening and hit evaluation of the MMV Hit Generation Library 1 (HGL1) against asexual blood stage Plasmodium falciparum ,using a nano luciferase reporter read-out” (2022).
